Screening data (PubChem)
This is a sample that favours compounds with a hit; in the whole collection about 17% have one here.
TDP1 cell noCPT: qHTS for Inhibitors of human tyrosyl-DNA phosphodiesterase 1 (TDP1): qHTS in cells in absence of CPT; actives 15% (n = 420,000); AID 686978, 2013; Potency, µM (titrated, usually from 46.2 µM), inactives show top-dose activity change, negative = growth inhibition, hits mostly inhibitors; DT40 Tdp1-/- hTDP1 cells, no CPT, ATP luminescence, 48 h; also: % is scaled to controls: 0 for no effect and ±100 for the full control effect; nearly all actives have a fitted effect of over 55% in size
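Chicken DT40 Tdp1-/- cells stably complemented with human TDP1 were seeded at 400 cells/well with DMSO in place of 20 nM camptothecin. After compound pinning, cells grew at least 48 hr at 37 °C; viability read by CellTiter-Glo luminescence.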
HT1080NT lethal: kills 2HG-producing HT-1080-NT fibrosarcoma cells. Potency, µM (series often up to 46.1 µM), for inactives: at the top dose activity, negative = less viability, most hits filed as cytotoxic. HT-1080-NT fibrosarcoma viability, CellTiter-Glo ATP luminescence, 48 h. actives 1.6% (n = 360,000). AID 686970;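 also: NT is the 2HG producing partner of a matched IDH1 knockdown line; 0% = DMSO-treated cells and -100% = media-only wells without cells; nearly all actives have a fitted effect of over 55% in size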
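Viability by CellTiter-Glo luminescence after 48 h compound exposure at 37C of HT-1080-NT cells (750/well, RPMI, 5% FBS). % activity scaled between DMSO wells and medium-only wells, then curve-fitted and categorized by curve class.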
TGFb SMAD3 inh: TGF-b pathway inhibition; actives 1.2% (n = 410,000); AID 588855; Potency, µM (series often up to 46.1 µM), for the others: at the top dose activity, negative = inhibition, most hits filed as inhibitors; HepG2 CAGA-GFP TGF-b/SMAD3 reporter, GFP fluorescence, 18 h; TGF-beta stimulated, 500 pg/mL final; also: % is scaled to controls: 0 for no effect and ±100 for the full control effect; nearly all actives have a fitted effect of over 65% in size
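TGF-beta reporter screen: HEPG2 CAGA-GFP, 1% FBS, 500 pg/mL TGF-beta final, 18 h; per-cell GFP summed per well; curves fitted and categorized by class.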
HT1080 IDH1KD tx: HT-1080 IDH1 knockdown cell toxicity (counter line) | Potency, µM (top dose mostly 46.1 µM), inactives show at the highest dose activity, negative = toxicity, most hits filed as cytotoxic | HT-1080 IDH1 knockdown viability, ATP luminescence, 48 h | actives 2% (n = 360,000) | AID 686971;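 also: 0% = DMSO wells and -100% = cell-free medium wells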
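In this qHTS, HT-1080 cells depleted of IDH1 are exposed for 48 h at 37 °C to compound titrations. Toxicity is scored from CellTiter-Glo luminescence, with DMSO as full viability and medium alone as none.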
TDP1 cell CPT: growth inhibition of DT40 Tdp1-/-;hTDP1 cells with camptothecin (screen for TDP1 inhibitors) | AID 686979 | chicken DT40 Tdp1-/-;hTDP1 cells + 20 nM CPT, ATP luminescence, 48 h | Potency, µM (doses to about 46.2 µM), for the others: top-dose activity change, negative = growth inhibition, hits mostly inhibitors | actives 12% (n = 420,000); also: % is scaled to controls: 0 for no effect and ±100 for the full control effect; nearly all actives have a fitted effect of over 55% in size
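Chicken DT40 Tdp1-/- cells complemented with human TDP1, 400 cells/well, exposed to compounds plus 20 nM camptothecin for at least 48 h at 37 C; viability read as ATP content by CellTiter-Glo luminescence.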
HepG2 tox: kills HepG2 cells in TGF-b inhibitor counter-screen; Potency, µM (series often up to 46.1 µM), for inactives: at the top dose activity change, negative = cytotoxicity, hits mostly cytotoxic; HepG2 CAGA-GFP viability, ATP luminescence, 18 h; actives 0.76% (n = 410,000)
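CellTiter-Glo luminescence gave cytotoxicity after 18 hours at 37 degrees C. The cells were HepG2 CAGA-GFP in 1% FBS DMEM, stimulated with 500 pg/mL TGF-beta after compound addition. %Activity was normalised to no-cell wells (complete cell-killing) and DMSO (no toxicity), and curves were fitted and classified.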
The depositor's hits bear a star; ! = not active in a repeat; [ ] = dose if it differs, or a comment. Calls follow the shape of the dose curve; as a rule, active = well fitted curve in the direction sought with a large enough effect; inconclusive = small, poorly fitted or top-dose-only effect, or another doubt; inactive = no such curve, though single readings can be large; an effect the other way counts as inactive or inconclusive. Potency is read from the fitted curve at half-maximal effect.

Screening O=C1Nc2ccccc2-n2nnnc2C1N1CCN(C(=O)C2CCCO2)CC1 (configuration not stated) returned TDP1 cell noCPT 1.3%, HT1080NT lethal 22.0%, HT1080 IDH1KD tx 12.4% and TDP1 cell CPT 9.3%.
`O=C(Nc1cc(-c2ccccc2F)nn1-c1ccccc1)c1ccccc1Br` gave TDP1 cell noCPT 20.6µM*, TGFb SMAD3 inh -10.2%, TDP1 cell CPT 18.4µM* and HepG2 tox -20.7%.
Screening CCc1nc(SCC(=O)Nc2ccc(N(C)C)cc2)n[nH]1 returned TDP1 cell noCPT 4.61µM*, HT1080NT lethal -0.8%, TGFb SMAD3 inh -9.5%, HT1080 IDH1KD tx 1.0%, TDP1 cell CPT 4.61µM* and HepG2 tox 0.0%.
Screening O=C(NCCc1ccc(Cl)cc1)c1ccc(CS(=O)(=O)Cc2ccccc2F)o1 returned TDP1 cell noCPT 20.6µM*, TGFb SMAD3 inh -28.3%, TDP1 cell CPT inconclusive and HepG2 tox 0.6%.
O=C(Nc1nnc(COc2ccc(F)cc2)s1)Nc1ccccc1F was read as TDP1 cell noCPT -23.2%, HT1080NT lethal 17.7%, TGFb SMAD3 inh inconclusive, HT1080 IDH1KD tx 20.5%, TDP1 cell CPT -13.8% and HepG2 tox 1.2%.
Screening Cc1ccc(S(=O)(=O)CCC(=O)Nc2sccc2C#N)cc1 returned TDP1 cell noCPT 20.6µM*, HT1080NT lethal -2.6%, TGFb SMAD3 inh -22.4%, HT1080 IDH1KD tx -7.2%, TDP1 cell CPT inconclusive and HepG2 tox 0.0%.
For O=C(NCC(c1cccnc1)N1CCc2ccccc2C1)C(=O)Nc1ccc(F)cc1F (configuration not stated) the results were TDP1 cell noCPT 18.4µM*, TGFb SMAD3 inh inconclusive, TDP1 cell CPT 14.6µM* and HepG2 tox -28.8%.
CCNC(=O)COc1ccc(/C=C2\COc3ccccc3C2=O)cc1OC was read as TDP1 cell noCPT 13µM*, HT1080NT lethal inconclusive, TGFb SMAD3 inh inconclusive, HT1080 IDH1KD tx 25.9µM*, TDP1 cell CPT 14.6µM* and HepG2 tox -24.2%.
`Cc1ccc(Nc2nc(N)nc(CN3CCN(Cc4ccc5c(c4)OCO5)CC3)n2)cc1Cl` gave TDP1 cell noCPT inconclusive, HT1080NT lethal inconclusive, TGFb SMAD3 inh -23.6%, HT1080 IDH1KD tx -18.0%, TDP1 cell CPT inconclusive and HepG2 tox 11.2µM*.
Screening COc1ccccc1N1CCN(C(CNS(=O)(=O)c2ccc(C)cc2)c2cccnc2)CC1 (configuration not stated) returned TDP1 cell noCPT 7.31µM*, HT1080NT lethal -4.3%, TGFb SMAD3 inh -7.2%, HT1080 IDH1KD tx -14.4%, TDP1 cell CPT inconclusive and HepG2 tox -20.2%.
For COc1ccc(C(=O)n2nc(-c3ccc(Cl)cc3)nc2NCc2ccco2)cc1 the results were TDP1 cell noCPT inconclusive, TGFb SMAD3 inh -20.6%, TDP1 cell CPT inconclusive and HepG2 tox -20.1%.
`CCc1ccc(-c2cc(C(=O)N/N=C/c3c[nH]c4ccccc34)[nH]n2)cc1` gave TDP1 cell noCPT 6.51µM*, HT1080NT lethal 5.17µM*, TGFb SMAD3 inh inconclusive, HT1080 IDH1KD tx 3.66µM*, TDP1 cell CPT 16.4µM* and HepG2 tox -73.2%.
For CC(C)NC(=O)C1CCN(C(=O)c2cc3sccc3n2Cc2ccc(Cl)cc2)CC1 the results were TDP1 cell noCPT 1.46µM*, TGFb SMAD3 inh inconclusive, TDP1 cell CPT 1.64µM* and HepG2 tox -45.8%.
For O=C(CCNS(=O)(=O)c1ccccc1F)N1CCN(C/C=C/c2ccccc2)CC1 the results were TDP1 cell noCPT inconclusive, HT1080NT lethal 1.3%, TGFb SMAD3 inh -6.8%, HT1080 IDH1KD tx -11.1%, TDP1 cell CPT 3.9% and HepG2 tox -17.4%.
Screening Cc1cc(C)c(NC(=O)c2cn3c4c(c(N5CCN(C)CC5)c(F)cc4c2=O)OCC3C)c(C)c1 (configuration not stated) returned TDP1 cell noCPT inconclusive, HT1080NT lethal 2.4%, TGFb SMAD3 inh -9.9%, HT1080 IDH1KD tx 4.7%, TDP1 cell CPT 18.4µM* and HepG2 tox 1.2%.
CCOc1cc(C2NC(=S)NC(C)=C2C(=O)Nc2ccc(OC)cc2)ccc1O (configuration not stated) was read as TDP1 cell noCPT 5.5%, HT1080NT lethal -5.0%, TGFb SMAD3 inh -11.7%, HT1080 IDH1KD tx 3.3%, TDP1 cell CPT inconclusive and HepG2 tox -9.0%.
Screening COC(=O)c1ccc(C(C(=O)NC2CCCCC2)N(Cc2ccccc2)C(=O)Cc2cccs2)cc1 (configuration not stated) returned TDP1 cell noCPT 4.11µM*, HT1080NT lethal -1.9%, TGFb SMAD3 inh -1.7%, HT1080 IDH1KD tx 7.4%, TDP1 cell CPT 3.26µM* and HepG2 tox 3.5%.
O=S(=O)(NCCc1csc(-c2cccnc2)n1)c1ccc2c(c1)OCCO2 was read as TDP1 cell noCPT -23.3%, HT1080NT lethal 0.0%, TGFb SMAD3 inh 0.8%, HT1080 IDH1KD tx -0.3%, TDP1 cell CPT inconclusive and HepG2 tox -5.9%.
COc1ccc(NC(=O)C[C@H]2C(=O)N(c3ccc(OC)cc3)C[C@@H]2CSC)cc1 was read as TDP1 cell noCPT inconclusive, HT1080NT lethal -3.3%, TGFb SMAD3 inh -12.7%, HT1080 IDH1KD tx 9.4%, TDP1 cell CPT -23.3% and HepG2 tox -10.3%.
CC(C)Oc1ccc(CNC(=O)C2COc3ccccc3C2)cc1 (configuration not stated) was read as TDP1 cell noCPT inconclusive, TGFb SMAD3 inh -17.5%, TDP1 cell CPT -27.7% and HepG2 tox -18.4%.
Screening Cc1ccc(-c2nc3ccc(Br)cn3c2Cc2cccc(Cl)c2)cc1 returned TDP1 cell noCPT 9.2µM*, HT1080NT lethal inconclusive, TGFb SMAD3 inh inconclusive, HT1080 IDH1KD tx inconclusive, TDP1 cell CPT 14.6µM* and HepG2 tox -39.4%.
`Cc1cc(-c2cc(F)cc3c2OC(CNC(=O)[C@@H]2CCC(=O)N2)C3)ccc1F` (some centres not stated) gave TDP1 cell noCPT -17.3% and TDP1 cell CPT 1.8%[9.04 µM].
COc1ccccc1N1CCN(C(CNC(=O)C(=O)NCc2cccnc2)c2cccnc2)CC1 (configuration not stated) was read as TDP1 cell noCPT inconclusive, TGFb SMAD3 inh -21.5%, TDP1 cell CPT inconclusive and HepG2 tox -5.2%.
CCOC(=O)C1=C(COC(=O)CNS(=O)(=O)c2ccc(NC(C)=O)cc2)NC(=O)NC1C (configuration not stated) was read as TDP1 cell noCPT -2.7%, HT1080NT lethal 1.8%, TGFb SMAD3 inh -0.5%, HT1080 IDH1KD tx -6.5%, TDP1 cell CPT -22.8% and HepG2 tox 1.7%.
COc1cccc(CN(CCC(C)C)S(=O)(=O)c2cc(Br)ccc2Br)c1 was read as TDP1 cell noCPT 16.4µM*, HT1080NT lethal -4.1%, TGFb SMAD3 inh inconclusive, HT1080 IDH1KD tx -1.6%, TDP1 cell CPT 18.4µM* and HepG2 tox -33.7%.
